NSD2 HMT inh = blocks human histone methyltransferase NSD2; NSD2 peptide methylation, AlphaScreen, 120 min; 0.54% of 310,000 active; O96028; AID 743445; inhibition, % at 12.5 µM; in the data active means inhibition above about 50%
Target sequence (O96028 whole entry, looked up): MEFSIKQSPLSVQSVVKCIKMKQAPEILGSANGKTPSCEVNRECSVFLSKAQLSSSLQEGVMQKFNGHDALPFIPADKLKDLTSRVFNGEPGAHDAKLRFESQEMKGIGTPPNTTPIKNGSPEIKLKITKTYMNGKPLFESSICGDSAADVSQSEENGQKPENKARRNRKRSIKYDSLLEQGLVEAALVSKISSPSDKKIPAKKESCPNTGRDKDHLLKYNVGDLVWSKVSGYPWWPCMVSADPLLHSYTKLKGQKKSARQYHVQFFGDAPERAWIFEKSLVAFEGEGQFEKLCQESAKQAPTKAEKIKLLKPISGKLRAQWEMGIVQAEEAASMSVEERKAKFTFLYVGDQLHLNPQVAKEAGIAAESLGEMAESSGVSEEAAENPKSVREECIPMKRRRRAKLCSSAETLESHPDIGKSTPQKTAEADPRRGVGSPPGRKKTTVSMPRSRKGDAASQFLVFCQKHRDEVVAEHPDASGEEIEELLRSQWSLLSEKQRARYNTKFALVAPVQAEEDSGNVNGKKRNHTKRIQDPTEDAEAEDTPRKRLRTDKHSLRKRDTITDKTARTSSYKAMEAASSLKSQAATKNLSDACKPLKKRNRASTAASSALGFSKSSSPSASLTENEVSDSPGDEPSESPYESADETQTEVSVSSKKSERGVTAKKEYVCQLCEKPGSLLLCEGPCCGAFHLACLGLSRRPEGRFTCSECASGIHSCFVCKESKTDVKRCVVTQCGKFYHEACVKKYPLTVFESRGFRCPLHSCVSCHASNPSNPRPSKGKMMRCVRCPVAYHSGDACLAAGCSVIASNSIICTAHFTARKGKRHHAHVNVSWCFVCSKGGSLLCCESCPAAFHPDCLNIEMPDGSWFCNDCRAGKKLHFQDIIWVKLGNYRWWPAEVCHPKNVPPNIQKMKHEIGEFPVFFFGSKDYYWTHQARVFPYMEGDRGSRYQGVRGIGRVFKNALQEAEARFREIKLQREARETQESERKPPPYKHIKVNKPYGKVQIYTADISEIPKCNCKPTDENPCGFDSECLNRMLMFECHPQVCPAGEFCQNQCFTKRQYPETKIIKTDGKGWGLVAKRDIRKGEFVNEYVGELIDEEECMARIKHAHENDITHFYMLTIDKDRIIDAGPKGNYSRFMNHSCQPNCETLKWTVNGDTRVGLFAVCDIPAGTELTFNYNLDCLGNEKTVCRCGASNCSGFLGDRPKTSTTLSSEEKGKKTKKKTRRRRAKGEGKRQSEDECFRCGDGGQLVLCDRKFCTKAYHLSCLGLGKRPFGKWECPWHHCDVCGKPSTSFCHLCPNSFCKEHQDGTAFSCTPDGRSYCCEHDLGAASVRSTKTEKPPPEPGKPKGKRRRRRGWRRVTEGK
PAX8 inh HTS = PAX8 transcriptional activity inhibition; RMG-I TPO-luciferase reporter, SteadyGlo, 24 h; inhibition, % at 12.6 µM; 1.2% of 360,000 active; AID 652154;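 active means mean replicate inhibition at least 60% with every replicate also reaching 60%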;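 further: luciferase light reporting Pax8 driven TPO promoter activity; plate controls were median of neutral control wells for no effect and mitoxantrone controls for full effect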
Glyco luc inh = blocks N-linked glycosylation in D54 reporter cells. 0.23% of 360,000 active. D54 ERlucT glycosylation luciferase reporter, 24 h; percent of 100 nM tunicamycin response. reporter increase, % at 12.5 µM;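 active means mean luciferase reporter signal, scaled so untreated is 0 and the glycosylation-blocking control 100, at or above a set limit in every replicate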;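 further: luciferase carries N-glycosylation sites so blocking glycosylation raises the light; 0% = median of neutral control wells and 100% = median of 100 nM tunicamycin wells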
EBV LMP1 NFkB = inhibitors of Epstein-Barr LMP1-induced NF-kappaB reporter. LMP1-induced NF-kappaB luciferase reporter cells, luminescence. inhibition, % at 12.5 µM. 0.69% of 350,000 active; in the data active means inhibition above about 41%;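 further: 0% = neutral control wells and 100% = reference inhibitor control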
HIV Env fusion = HIV envelope-mediated fusion inhibition | HeLa-JRFL Env/CEM21 cell fusion, luciferase | inhibition, % at 12.3 µM | 1.1% of 360,000 active | AID 651610;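 active means mean replicate inhibition score of at least 50 and every replicate individually at or above 50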;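 further: 0% = plate neutral controls and 100% = maraviroc near 300 nM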
Shn3 inh set2 = Schnurri-3 reporter inhibition in Clone20 osteoblasts; inhibition, % at 12.5 µM; 0.52% of 360,000 active; AID 588674; Clone20 osteoblast Shn3 3'UTR firefly luciferase, 24 h;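 active means mean inhibition of at least 75% with every replicate also reaching 75%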;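 further: 0% = median of neutral control wells and 100% = pilot-screen positive control compound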
Active calls of the source: *; [ ] = dose if it differs, or a comment. The list is not random: actives were taken first. Their share in the collection is about 2.8%.

Results for N#C/C(=C/c1ccc(O)c(O)c1)c1nc2ccccc2[nH]1 ?
NSD2 HMT inh: 67*; PAX8 inh HTS: -49; Glyco luc inh: 2; EBV LMP1 NFkB: -5; HIV Env fusion: -100; Shn3 inh set2: -15

What do the screens show for `CCCNC(=O)[C@@H]1[C@@H](CO)[C@@H]2Cn3c(ccc(-c4ccccc4F)c3=O)[C@@H]2N1C(=O)C1CCC1`?
PAX8 inh HTS: -1

Results for O=C1NC(Cc2ccc(O)cc2)c2nc3cc(F)ccc3c(=O)n2-c2cc3ccccc3cc21 (stereo not given) ?
PAX8 inh HTS: 66*; Glyco luc inh: 10; EBV LMP1 NFkB: -5; HIV Env fusion: -45; Shn3 inh set2: 6

What do the screens show for `CCCCC(=O)NC(c1cccc([N+](=O)[O-])c1)c1ccc2cccnc2c1O` (stereo not given)?
NSD2 HMT inh: 2; PAX8 inh HTS: 51; Glyco luc inh: -13; EBV LMP1 NFkB: 50*; HIV Env fusion: 4; Shn3 inh set2: 89*

What do the screens show for `Cc1ccc(S(=O)(=O)Nc2ccc3c(c2)C(=O)N([C@@H](C)CO)C[C@H](C)[C@@H](CN(C)C(=O)Nc2ccc(C(F)(F)F)cc2)OCCCC[C@H](C)O3)cc1`?
PAX8 inh HTS: 79*; HIV Env fusion: 69*[16.7 µM]

Results for CCOC(=O)c1c(C)[nH]c(-c2csc(N)n2)c1C ?
NSD2 HMT inh: -1; PAX8 inh HTS: 29; Glyco luc inh: 27*; EBV LMP1 NFkB: -17; HIV Env fusion: -200; Shn3 inh set2: 12

Results for Cc1ccc2c(CN3CCN(S(=O)(=O)c4ccc5c(c4)OCCO5)CC3)cc(=O)oc2c1C ?
NSD2 HMT inh: -3; Glyco luc inh: -4; EBV LMP1 NFkB: 18; HIV Env fusion: 93*; Shn3 inh set2: 18

Results for CCCCCCCCCn1ccc(=N)cc1 ?
PAX8 inh HTS: inconclusive; Glyco luc inh: 6; EBV LMP1 NFkB: 29; HIV Env fusion: 79*; Shn3 inh set2: 59

How did C[C@@H]1CN([C@@H](C)CO)C(=O)c2cc(NC(=O)Nc3ccccc3)ccc2O[C@@H](C)CCCCO[C@H]1CN(C)Cc1ccc(Cl)c(Cl)c1 do in these assays?
PAX8 inh HTS: 81*; HIV Env fusion: 40[16.7 µM]

Results for C[C@@H]1CN([C@@H](C)CO)C(=O)Cc2cc(NC(=O)Nc3ccc4c(c3)OCO4)ccc2O[C@H]1CN(C)Cc1ccc(Cl)c(Cl)c1 ?
PAX8 inh HTS: 16; HIV Env fusion: 57*[16.7 µM]

What do the screens show for `C[C@@H]1CCCCO[C@@H](CN(C)Cc2ccc(Cl)c(Cl)c2)[C@@H](C)CN([C@H](C)CO)C(=O)c2cc(NC(=O)Nc3ccc(C(F)(F)F)cc3)ccc2O1`?
PAX8 inh HTS: 59; HIV Env fusion: 27[16.7 µM]

How did CC(=O)[C@H]1CC[C@H]2[C@@H]3C[C@H](C)C4=CC(=O)CC[C@]4(C)[C@H]3[C@@H](O)C[C@]12C do in these assays?
PAX8 inh HTS: -2; Glyco luc inh: 10; EBV LMP1 NFkB: 57*; HIV Env fusion: -3; Shn3 inh set2: 35

Results for COc1ccc(S(=O)(=O)Nc2ccc3c(c2)C(=O)N([C@@H](C)CO)C[C@@H](C)[C@@H](CN(C)S(=O)(=O)c2ccc(C)cc2)OCCCC[C@H](C)O3)cc1 ?
PAX8 inh HTS: -1; HIV Env fusion: -24[16.7 µM]

How did O=C(/C=C/c1ccc([N+](=O)[O-])cc1)N1CCN(Cc2ccccc2)CC1 do in these assays?
NSD2 HMT inh: -2; PAX8 inh HTS: 36; Glyco luc inh: -2; EBV LMP1 NFkB: 7; HIV Env fusion: -35; Shn3 inh set2: 13

What do the screens show for `O=C(NCCCc1nc2ccccc2[nH]1)c1cccs1`?
NSD2 HMT inh: -4; PAX8 inh HTS: -6; Glyco luc inh: 1; EBV LMP1 NFkB: -10; HIV Env fusion: 0; Shn3 inh set2: 2

Results for CC(CC(=O)N1CCN(c2cccc(Cl)c2)CC1)S(=O)(=O)c1ccc2c(c1)NC(=O)CO2 (stereo not given) ?
NSD2 HMT inh: 0; PAX8 inh HTS: 37; Glyco luc inh: -5; EBV LMP1 NFkB: 22; HIV Env fusion: 13; Shn3 inh set2: 89*

What do the screens show for `COc1ccc2c3c(n(C)c2c1)[C@@H](CO)N(CC1CCOCC1)CC31CCN(Cc2nccs2)CC1`?
HIV Env fusion: -38[16.7 µM]

Results for O=C(C[C@H]1C[C@H]2c3cc(NC(=O)NC4CCCC4)ccc3O[C@H]2[C@H](CO)O1)NCc1ccccn1 ?
PAX8 inh HTS: 11

How did CC(C)CC#Cc1ccc2c(c1)O[C@H](CN(C)Cc1cccc(F)c1)[C@@H](C)CN([C@H](C)CO)S2(=O)=O do in these assays?
HIV Env fusion: 1[16.7 µM]

How did CC(=O)Nc1ccc(S(=O)(=O)N(Cc2cccnc2)Cc2cc3ccccc3[nH]c2=O)cc1 do in these assays?
NSD2 HMT inh: -12; PAX8 inh HTS: 71*; Glyco luc inh: -2; EBV LMP1 NFkB: -6; HIV Env fusion: 15; Shn3 inh set2: -5

How did O=C(C#Cc1ccccc1)c1ccc([N+](=O)[O-])cc1 do in these assays?
PAX8 inh HTS: 11; Glyco luc inh: 1; EBV LMP1 NFkB: 26; HIV Env fusion: -131; Shn3 inh set2: 95*

Results for O=C(Nc1ccccc1F)N[C@@H]1CC[C@@H](CCNC(=O)C2CCOCC2)O[C@H]1CO ?
PAX8 inh HTS: -3; HIV Env fusion: 3[16.7 µM]

How did Cc1ccc(C)c(-n2cc(CNCCCn3cccn3)c(-c3ccccc3)n2)c1 do in these assays?
NSD2 HMT inh: 0; PAX8 inh HTS: 15; Glyco luc inh: -2; EBV LMP1 NFkB: 0; HIV Env fusion: 69*; Shn3 inh set2: -3

How did C[C@]1(C(=O)NCCCNc2ncc(C(F)(F)F)cc2Cl)C=C[C@@H](Cc2ccccc2)N1C(=O)c1ccccc1 do in these assays?
Glyco luc inh: -2; EBV LMP1 NFkB: -3; Shn3 inh set2: -21

What do the screens show for `COc1ccc(Nc2ncnc3sccc23)cc1OC`?
NSD2 HMT inh: 1; PAX8 inh HTS: -16; Glyco luc inh: -2; HIV Env fusion: -2; Shn3 inh set2: -1

What do the screens show for `COc1ccc(NC(=O)c2cc([N+](=O)[O-])ccc2O)cc1`?
NSD2 HMT inh: 4; PAX8 inh HTS: 100*; Glyco luc inh: -20; EBV LMP1 NFkB: 75*; HIV Env fusion: 83*; Shn3 inh set2: 66

What do the screens show for `CC(=O)c1c(C)oc2c1C(=O)c1ccccc1C2=O`?
NSD2 HMT inh: 7; PAX8 inh HTS: 10; Glyco luc inh: -5; EBV LMP1 NFkB: 4; HIV Env fusion: 13; Shn3 inh set2: -5

Results for Cc1ccc(S(=O)(=O)N(C)C[C@@H]2OCCCC[C@@H](C)Oc3ccc(NC(=O)Nc4ccc(C(F)(F)F)cc4)cc3C(=O)N([C@H](C)CO)C[C@H]2C)cc1 ?
PAX8 inh HTS: 51; HIV Env fusion: 57*[16.7 µM]

How did Cc1c(C(=O)Nc2ccc3c(c2)OCCO3)sc2nc(-c3ccccc3)cn12 do in these assays?
NSD2 HMT inh: 1; Glyco luc inh: -2; EBV LMP1 NFkB: 1; HIV Env fusion: 57*; Shn3 inh set2: 79

Results for C=CCn1c(SCC(=O)c2cccs2)nc2sc(CC)cc2c1=O ?
NSD2 HMT inh: -1; Glyco luc inh: -2; EBV LMP1 NFkB: 18; HIV Env fusion: 88*; Shn3 inh set2: 78
